14 compounds from PubChem BioAssay (NCI) can be followed below.

Common to all, as to assay: NCI-60 one-dose screen, 48 h (100 = growth as untreated, 0 = no growth, -100 = all killed)
One assay deals with T-47D breast. Particulars: 10 µM unless noted.
In the next assay the test system is BT-549 breast. Particulars: 10 µM unless noted.
For a further assay, the system named is MDA-MB-435 melanoma. The conditions noted are these: 10 µM unless noted.
The next assay concerns SW-620 colon. Particulars: 10 µM unless noted.
In the next assay the test system is MCF7 breast. The conditions noted are these: 10 µM unless noted.
Another assay deals with HCT-116 colon. Particulars: 10 µM unless noted.
Another assay deals with HCC-2998 colon. Particulars: 10 µM.
The subject of a further assay is KM12 colon. Particulars: 10 µM unless noted.

Molecules are shown by their SMILES. This is part of a sample that, as a whole, favours compounds with a hit. Of some 83,000 tested, about 20% had one in any assay.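 Each cell line was grown in a 96-well plate and treated with one concentration of compound for 48 hours. Values below 10 were considered active.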 Values without a mark were called inactive. Active and inactive are the calls of the source.

On to `Fc1ccc(NCc2cn(-c3ccccc3)nc2-c2ccc(OCc3ccccc3)cc2)cc1Cl`, for which the growth in the assay on T-47D breast was 79.8%; in the assay with BT-549 breast it was 89.6%; in the assay on MDA-MB-435 melanoma it was 102%; with SW-620 colon, 108%; with MCF7 breast, 94.1%; with HCT-116 colon, 76.8%. Further, the growth in the assay on HCC-2998 colon was 102%; in the assay with KM12 colon, 98%.

As to `CC(N)C(Cc1ccccc1)c1ccc(Cl)cc1` (configuration not stated), the growth was 75.5% in the assay on T-47D breast; 88.4% in the assay with BT-549 breast; 94.1% in the assay on MDA-MB-435 melanoma; 88.9% in the assay on SW-620 colon; 90.3% in the assay with MCF7 breast; 78.8% in the assay on HCT-116 colon. The values for the growth in the assay on HCC-2998 colon and in the assay with KM12 colon were 84.5% and 98.9%, respectively.

Regarding `CCNCCNc1cc(-c2ccc(Cl)c(Cl)c2)c(C#N)c2nc3ccccc3n12`, the growth in the assay with T-47D breast was -60.8% (active); in the assay on BT-549 breast, -70.5% (active); in the assay with MDA-MB-435 melanoma it was -95% (active); in the assay with SW-620 colon it was -67.3% (active); with MCF7 breast it was -72% (active); with HCT-116 colon, -87.3% (active). Further, the figures for the growth in the assay on HCC-2998 colon and with KM12 colon were -87.1% (active) and -86.6% (active), respectively.

For `C=CCN1C(=O)c2cccc3c(-c4ccc5c(c4)ncn5C4CCCCC4)ccc(c23)C1=O`, the growth in the assay on T-47D breast was 11.2%; in the assay on BT-549 breast, 17%; with MDA-MB-435 melanoma it was 39.4%; in the assay with SW-620 colon, 86.3%; in the assay with MCF7 breast it was 37.6%; in the assay on HCT-116 colon, 32%. The growth is 75.2% with HCC-2998 colon and 49.4% in the assay on KM12 colon.

Consider `COc1cc2nccc(Oc3ccc(NC(=O)Nc4cc(C)on4)c(Cl)c3)c2cc1OC`, for which the growth in the assay with T-47D breast was -1.14% (active); in the assay on BT-549 breast, 19.6%; in the assay on MDA-MB-435 melanoma, 14.8%; with SW-620 colon it was 10.7%; in the assay on MCF7 breast, 22.8%; in the assay with HCT-116 colon, -4.79% (active). Also, the growth with HCC-2998 colon was 56.6%; in the assay on KM12 colon it was 11.4%.

With `CC/C(=C(/c1ccc(Cl)cc1)c1ccc(OCCN2CCCCC2)cc1)c1ccc(Cl)cc1`, the growth in the assay with T-47D breast was 43.9%; in the assay on BT-549 breast, 85.9%; in the assay with MDA-MB-435 melanoma it was 86.4%; in the assay on SW-620 colon, 65.2%; in the assay with MCF7 breast, 26.6%; in the assay on HCT-116 colon, 61.3%. Moreover, the growth with HCC-2998 colon was 89.4%; with KM12 colon it was 69.2%.

As to `COc1ccc(-c2cnc(-c3ccc(Cl)cc3)[nH]2)cc1OC`, the growth was 84.7% in the assay on T-47D breast; 132% in the assay on BT-549 breast; 128% with MDA-MB-435 melanoma; 95.9% in the assay on SW-620 colon; 93.9% with MCF7 breast; 98.6% with HCT-116 colon. Besides, the growth with HCC-2998 colon was 112%; in the assay on KM12 colon, 97.3%.

Turning to `Cn1cc(-c2cnn3c(N)c(Br)c([C@@H]4CCCNC4)nc23)cn1`, the growth in the assay with T-47D breast is 59.8%; with BT-549 breast, 52.1%; with MDA-MB-435 melanoma it was 39.1%; in the assay on SW-620 colon, 63.8%; in the assay on MCF7 breast it was 31.5%; with HCT-116 colon it was 35.8%. Further, the growth in the assay with HCC-2998 colon is 53.7%; with KM12 colon it was 18.4%.

On to `COc1cc2c(Oc3ccc4[nH]c(C)cc4c3F)ncnc2cc1OCCCN1CCCC1`, for which the growth in the assay on T-47D breast was 82.5%; in the assay on BT-549 breast, 85.5%; in the assay with MDA-MB-435 melanoma, 99.6%; in the assay on SW-620 colon, 102%; with MCF7 breast, 89.8%; with HCT-116 colon, 89.3%. Also, the growth is 102% in the assay with HCC-2998 colon and 96.7% with KM12 colon.

With `COC(=O)CC[C@@H](C)[C@H]1CC[C@H]2C3CC[C@@H]4C[C@@H]5CC[C@]4(C)[C@@]3(O5)[C@H](Br)[C@@H](Br)[C@]12C` (some centres not stated), the growth is 73.7% with T-47D breast; 102% in the assay with BT-549 breast; 93.8% in the assay with MDA-MB-435 melanoma; 102% in the assay with SW-620 colon; 87.7% in the assay with MCF7 breast; 74.2% in the assay on HCT-116 colon. Also, the growth in the assay with HCC-2998 colon is 94.8%; in the assay with KM12 colon it was 99.8%.

For `Nc1nc(Nc2ccccc2)c(C=Nc2ccccc2)c(=O)[nH]1`, the growth in the assay on T-47D breast is 81.4%; with BT-549 breast, 75.1%; in the assay with MDA-MB-435 melanoma, 94.7%; with SW-620 colon, 98.4%; with MCF7 breast, 92.5%; in the assay with HCT-116 colon, 85.1%. For the same compound, the growth with HCC-2998 colon is 99.3%; in the assay with KM12 colon, 98.6%.

In the case of `Cn1cc(-c2[nH]c3cc(NC(=O)[C@H](N)C4CCCCC4)cc4c3c2C=NNC4=O)cn1`, the growth in the assay with T-47D breast is -9.81% (active); in the assay on BT-549 breast, -73.7% (active); in the assay on MDA-MB-435 melanoma it was -33.9% (active); in the assay with SW-620 colon, -31.8% (active); in the assay with MCF7 breast, -12.1% (active); in the assay with HCT-116 colon, -76% (active). The growth is 32.6% in the assay on HCC-2998 colon and 2.52% (active) in the assay with KM12 colon.

For the compound `COc1cc(CCc2cc(NC(=O)c3ccc(N4C[C@@H](C)N[C@@H](C)C4)cc3)n[nH]2)cc(OC)c1`, the growth in the assay on T-47D breast was 63.7%; in the assay with BT-549 breast, 43.8%; with MDA-MB-435 melanoma, 28.4%; in the assay with SW-620 colon it was 28.7%; in the assay on MCF7 breast, 19.9%; in the assay with HCT-116 colon, 25.6%. Further, the results for the growth with HCC-2998 colon and in the assay on KM12 colon were 56.3% and 3.18% (active), respectively.

Take `Nc1cc2c(cc1Br)-c1c(C(=O)O)cccc1C2O` (configuration not stated): the growth is 105% with T-47D breast; 114% in the assay on BT-549 breast; 105% in the assay on MDA-MB-435 melanoma; 110% in the assay with SW-620 colon; 95.4% with MCF7 breast; 96.4% in the assay on HCT-116 colon. For the same compound, the growth was 112% in the assay on HCC-2998 colon and 99.3% in the assay on KM12 colon.
